Bioassay records (PubChem)
Rows were chosen to be rich in hits. Some 10% of all compounds tested hit in one or more screens of this group.
NPR1 antag: Natriuretic polypeptide receptor (hNpr1) antagonism - Primary qHTS. Atrial natriuretic peptide receptor 1 (Homo sapiens), P16066. HEK293 hNpr1 GloSensor cGMP, ANP-stimulated luminescence. Potency, µM (series often up to 46.3 µM), for inactives: at the top dose activity change, negative = inhibition, usual class: inhibitors. hit rate 1.6% among 76,000; calls by dose curve; also: nearly all actives have a fitted effect of over 60% in size
Target sequence (P16066 whole entry, looked up): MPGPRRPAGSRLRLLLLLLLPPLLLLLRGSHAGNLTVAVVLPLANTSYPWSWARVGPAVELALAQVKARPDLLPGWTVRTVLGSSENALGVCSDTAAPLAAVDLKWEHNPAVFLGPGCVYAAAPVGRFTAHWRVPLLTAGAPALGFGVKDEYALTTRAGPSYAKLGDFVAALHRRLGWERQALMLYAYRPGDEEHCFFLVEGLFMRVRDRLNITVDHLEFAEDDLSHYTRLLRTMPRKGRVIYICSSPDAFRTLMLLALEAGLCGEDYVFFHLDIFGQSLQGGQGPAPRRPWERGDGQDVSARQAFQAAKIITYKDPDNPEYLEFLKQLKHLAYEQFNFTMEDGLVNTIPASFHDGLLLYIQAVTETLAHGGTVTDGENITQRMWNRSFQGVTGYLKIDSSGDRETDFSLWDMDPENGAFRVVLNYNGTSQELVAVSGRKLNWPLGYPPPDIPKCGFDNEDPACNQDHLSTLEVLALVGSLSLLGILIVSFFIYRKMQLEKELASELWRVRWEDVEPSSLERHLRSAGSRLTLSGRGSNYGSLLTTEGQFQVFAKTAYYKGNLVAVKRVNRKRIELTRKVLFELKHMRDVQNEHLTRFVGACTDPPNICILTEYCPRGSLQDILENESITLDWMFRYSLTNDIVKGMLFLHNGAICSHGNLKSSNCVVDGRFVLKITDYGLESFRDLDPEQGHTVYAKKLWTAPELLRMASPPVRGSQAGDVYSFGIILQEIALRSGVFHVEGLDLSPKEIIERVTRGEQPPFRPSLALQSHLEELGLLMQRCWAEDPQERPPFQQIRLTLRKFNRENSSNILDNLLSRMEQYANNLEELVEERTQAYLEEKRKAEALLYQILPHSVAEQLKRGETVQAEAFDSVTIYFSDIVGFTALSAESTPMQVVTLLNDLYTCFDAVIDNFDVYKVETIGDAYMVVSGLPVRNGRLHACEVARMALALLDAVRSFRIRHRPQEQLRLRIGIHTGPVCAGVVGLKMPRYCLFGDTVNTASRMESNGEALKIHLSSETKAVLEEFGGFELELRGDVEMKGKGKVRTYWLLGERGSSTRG
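Compound pre-incubated 30 min at room temperature on GloSensor-loaded HEK293 cells stably carrying hNpr1 and the pGS-40F cGMP biosensor. Stimulation uses hNppA at 0.1 nM final; luminescence is taken at baseline and 20 min post-agonist.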
Luciferase inh: Firefly luciferase inhibition profiling of diverse chemical library using quantitative high-throughput screening | Luciferin 4-monooxygenase (Photinus pyralis), P08659 | Potency, µM (doses to about 115 µM), actives largely listed as inhibitors | purified P. pyralis luciferase, luminescence, biochemical | hit rate 2.5% among 76,000 | AID 1347043, 2019; also: nearly all actives have a fitted effect of over 65% in size
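Purified P. pyralis luciferase (10nM final) in 50mM Tris acetate pH 7.5, 10mM Mg acetate, 0.01% Tween-20, 0.05% BSA with 10uM D-luciferin and 10uM ATP. Compounds titrated qHTS. Luminescence imaged on CCD.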
GPT2 inh: Primary qHTS assay for inhibitors of Glutamate pyruvate transaminase 2 (GPT2); Alanine aminotransferase 2 (Homo sapiens), Q8TD30; Recombinant GPT2, coupled pyruvate oxidase/HRP Amplex Red fluorescence; Potency, µM (doses to about 57.7 µM), without a hit: at the highest dose activity change, negative = inhibition, hits mostly inhibitors; hit rate 0.25% among 100,000; AID 1671188, 2021; also: nearly all actives have a fitted effect of over 60% in size
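GPT2 10ng/uL, a-KG 250uM, L-Ala 2mM, HEPES pH7.5 + 0.0001% Tween; 30 min RT. Then Amplex mix (PO/HRP/ThPP), 30 min RT dark, fluorescence. AOA 50uM used as positive control.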
HEK cytotox: Cytotoxic Profiling in HEK 293 Cell Line of Diverse Libraries Using Quantitative High-Throughput Screening; HEK 293 viability, ATP luminescence (CellTiter-Glo), 48-72 h; Potency, µM (highest dose often 115 µM), for the others: at the top dose activity change, negative = cytotoxicity, hits mostly inhibitors; hit rate 6.6% among 94,000; also: nearly all actives have a fitted effect of over 60% in size
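CellTiter-Glo luminescence (cellular ATP) was read after 48 or 72 hr of compound exposure at 37 degree Celsius. Cells were HEK 293 plated at 250 cells/well.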
NIH3T3 tox: Cytotoxic Profiling in NIH 3T3 Cell Line of Diverse Libraries Using Quantitative High-Throughput Screening. Potency, µM (top dose mostly 96.7 µM), inactives show top-dose activity change, negative = cytotoxicity, hits mostly inhibitors. AID 1345082, 2018. NIH 3T3 viability, CellTiter-Glo ATP luminescence, 48-72 h. hit rate 4.3% among 94,000; also: nearly all actives have a fitted effect of over 55% in size
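First NIH 3T3 cells are plated at 400 cells/well; next compound is pinned in; then plates incubate 48 or 72 hr at 37 °C; finally CellTiter-Glo is added and luminescence read after 10 min.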
Starred values were filed as active, the others as inactive; i = inactive; ? = inconclusive; · = no result shown; ! = not active in a repeat; [ ] = another dose, or the depositor's remark. Unless noted, calls follow the shape of the dose curve; as a rule, active = well fitted curve in the direction sought with a large enough effect; inconclusive = small, poorly fitted or top-dose-only effect, or another doubt; inactive = no such curve, though single readings can be large; an effect the other way counts as inactive or inconclusive. % is scaled to controls: 0 for no effect and ±100 for the full control effect; potency is read from the fitted curve at half-maximal effect.

SMILES | NPR1 antag | Luciferase inh | GPT2 inh | HEK cytotox | NIH3T3 tox
O=C(CCC[C@@H]1[C@H]2CCCN3CCC[C@@H](CN1Cc1ccccc1)[C@@H]23)NCc1ccncc1 | 5% | i | 1% | 2% | i
CN1CCC2(C1)CN(Cc1ccccc1)c1ccc(C(=O)Nc3ccn(C)n3)cc12 (centres undefined) | 3%[70.6 µM] | i | 1%[88.5 µM] | ? | ?
COc1cccc([S+](=O)([O-])N2CCC3(CC2)C(=O)NN=C3c2cccnc2)c1 | ? | i | i | ? | ?
Cc1nc(-c2ccc(Cl)cc2)n(Cc2ccc(F)cc2F)c(=O)c1CCO | 1% | i | 4% | 35µM* | ?
O=C(NCc1ccccc1C(F)(F)F)C1CCCN(c2cnn(Cc3ccccc3)c(=O)c2)C1 (centres undefined) | -19% | i | i | 45µM* | ?
O=C(c1ccccc1F)N1CCC(N2CCCNC2=O)CC1 | 25%[70.6 µM] | i | 4%[88.5 µM] | i | 0%[138 µM]
Cn1cc(CNc2ccc(-c3nc(-c4cccc(C(F)(F)F)c4)no3)cn2)cn1 | ? | i | -40%[11.5 µM] | 25µM* | ?
Cn1nccc1C(=O)NCC1Cn2cccc2CN1Cc1ccccc1 (centres undefined) | -5% | i | i | 79µM* | ?
COC1CN(c2cccc(F)c2)C12CCN(S(=O)(=O)c1cccc(F)c1)CC2 (centres undefined) | · | · | i | 28µM* | ?
Cc1cc(C)c(CNC(=O)c2cc(-c3ccccc3O)cc3c2OCCN3C(C)C)c(=O)[nH]1 | -12% | i | ? | ? | ?
COc1ccc(-c2cccc(C(=O)N3CCN(C(=O)Nc4ccccc4)CC3)c2)nn1 | · | · | · | -13% | -23%
Cc1cc(-c2cnc3[nH]cc(CC(N)=O)c3c2)ccn1 | 0%[70.6 µM] | i | 1%[88.5 µM] | -27%[230 µM] | ?
CNC(=O)c1cc(-c2ccc(CO)cc2)cc2c1OCCN2Cc1cccnc1 | 10%[70.6 µM] | i | -1%[88.5 µM] | -3%[172 µM] | 45µM*
N#Cc1cccc(CN2CCc3nc(C(=O)NCc4ccncc4)oc3CC2)c1 | -26%[70.6 µM] | i | 2%[88.5 µM] | ? | -26%[138 µM]
COc1ccccc1-c1ccc(CN2CCC(N[S+](=O)([O-])c3c(C)noc3C)C2)cc1 (centres undefined) | · | · | · | 45µM* | ?
CCN1CCN(CCNC(=O)c2cc(-c3ccc(Cl)cc3)cn2CC)CC1 | -2% | i | -4% | 28µM* | 20µM*
CCCCn1c(=O)c(C(=O)NC2CCCc3ccccc32)nc2cccnc21 (centres undefined) | · | · | i | 40µM* | 35µM*
Cc1cccc(CN2CCNc3cnc(Oc4ccccc4)cc3C2)c1 | -14%[70.6 µM] | i | -8%[88.5 µM] | 89µM* | -28%[138 µM]
COc1ccccc1C(=O)Nc1cc(-c2ccncc2)nn1-c1ccccc1 | · | · | i | ? | ?
Cc1ccccc1C(=O)N1CCC2(CC1)Cc1ccccc1NC2=O | 25% | i | 2% | 35µM* | ?
Cn1nccc1C(=O)NCC(=O)N1CCCCCNC(=O)CC1c1ccccc1 (centres undefined) | 3% | i | i | -7% | -13%
O=C(NCCc1ccccc1)C1CCN(c2nccc(Nc3ccccc3F)n2)CC1 | · | · | i | ? | ?
CCOc1ccc(NC(=O)N2CCC(N3CC4CC(C3)[C@H]3CCCC(=O)N3C4)CC2)cc1 (some centres undefined) | -8% | i | i | -1% | i
COc1ccc(-c2cc3c(ccn3Cc3ccncc3)c(N3CCOCC3)n2)cn1 | 3%[70.6 µM] | i | 4%[88.5 µM] | ? | ?
CCCN(C)C(=O)c1cn2cc(-c3cccc(Cl)c3)n(CC=C(C)C)c(=O)c2n1 | 4% | i | -8% | 28µM* | 40µM*
SMILES | NPR1 antag | Luciferase inh | GPT2 inh | HEK cytotox | NIH3T3 tox
O=C(O)CCC(=O)N1CCC2(CC1)Cc1ccccc1N(C(=O)C1CCCC1)C2 | · | · | i | -17% | ?
CN1CCC(Cn2ccc3c(N4CCOCC4)nc(-c4ccc5cn[nH]c5c4)cc32)CC1 | 2%[70.6 µM] | i | 3%[88.5 µM] | 100µM* | 40µM*
CN(CCC(O)c1ccccc1)c1nccc(-c2cccnc2)n1 (centres undefined) | 4% | i | -9% | 32µM* | ?
CCOc1ccc(-c2cc3n(n2)CCCN(C(=O)CCS(=O)(=O)c2ccc4c(c2)CCN4C(C)=O)C3)cc1 | · | · | -5% | -11% | -5%
CCN(CCN(C)C)C(=O)c1ccc2c(c1)C(O)CCCCCN2CCOC (centres undefined) | 6% | i | 2% | ? | -8%
CNC(=O)N1CCC(C2CCN(C(=O)Cc3cccs3)C2)CC1 (centres undefined) | 4% | i | 3% | i | 1%
CC(C)(C)c1ccc(-c2cc(C[C@H]3CNCC[C@H]3CC(=O)NC3CCCCC3)no2)cc1 | -12% | i | -1% | 13µM* | 20µM*
Cc1cccc(CN(C)C2CCCc3ccccc32)c1 (centres undefined) | 27%[70.6 µM] | i | -2%[88.5 µM] | i | -14%[138 µM]
O=C(Nc1cccc(-c2ccc(N3CCCC3)nn2)c1)Nc1c(F)cccc1F | -17% | 14µM* | -25% | ? | ?
O=C(c1ccc(Cl)s1)N1CCC(n2cnnc2C2CC2)CC1 | 5% | i | i | i | 0%
Cc1nn(-c2ccccc2)c2c1C(C)N(CC1CN(Cc3cccc(C(F)(F)F)c3)C1)C2=O (centres undefined) | · | · | · | 28µM* | ?
Cc1nccn1-c1ccc(NC(=O)C2CCCN(c3ncccc3C#N)C2)cc1 (centres undefined) | -20% | i | i | 40µM* | ?
CC(=O)Nc1ccc(NC(=O)c2cc3n(n2)CC(c2ccc(Cl)cc2)OC3)cc1 (centres undefined) | -17% | i | i | ? | -26%
Cc1ccc(NC(=O)Nc2cccc(-c3ccc(N4CCOCC4)nn3)c2)cc1 | ? | 0.63µM* | i | ? | -13%
CCCCNC(=O)c1cccc(CN2C(=O)CC(c3ccccc3C)C(C(=O)OCC)=C2C)c1 (centres undefined) | -3% | i | -2% | ? | ?
COc1ccc(-c2ccc(C(=O)NCc3cccnc3)cc2)nn1 | · | · | · | -18%[172 µM] | 8.9µM*
CC(C)C[C@@H]1N[C@H](C(=O)NCCOc2ccccc2)Cc2cn(C)c3cccc1c23 | -22%[70.6 µM] | i | ? | 40µM* | 32µM*
CN1CC2(CCCN(CC3CC3)C2)c2cc(C(=O)NCCc3ccccc3)ccc21 (centres undefined) | -14%[70.6 µM] | i | i | ? | 79µM*
CCN(CC)CCNC(=O)c1cc(Cl)c(N)cc1OC | · | · | -2% | · | ·
O=C(Nc1cc(F)cc(F)c1)C1CCN(C(=O)c2ncn3c2COC(c2ccc(F)cc2)C3)CC1 (centres undefined) | ? | 35µM* | i | ? | ?
